Assay results taken from the antibiotic and cytotoxicity screens of Wong et al. (2023).
Screen size: about 39,000 compounds; about 3,300 (8.5%) were called active. What follows is part of a selection rich in actives, with near analogues and random picks from the rest.

Test system: HepG2
Assay: cytotoxicity call (relative viability < 0.9)
Settings: 10 µM

| Compound | cytotoxicity call |
| --- | --- |
| C[C@@H]1CCCCO[C@H](CN(C)Cc2ccc3c(c2)OCO3)[C@H](C)CN([C@@H](C)CO)C(=O)c2cc(NC(=O)Nc3cccc4ccccc34)ccc2O1 | active |
| C[C@@H]1CN([C@H](C)CO)C(=O)c2cc(NS(=O)(=O)c3ccc(F)cc3)ccc2O[C@H]1CN(C)S(=O)(=O)c1ccc(F)cc1 | inactive |
| C[C@@H]1CN([C@@H](C)CO)C(=O)c2cc(/C=C/c3ccccc3)cnc2O[C@H]1CN(C)C(=O)Nc1ccc(C(F)(F)F)cc1 | inactive |
| CCc1c(C(=O)OC)nnn1-c1nonc1N | inactive |
| COc1ccc(CN(C)C[C@H]2OCCCC[C@H](C)Oc3ccc(NC(=O)Nc4ccc(F)cc4)cc3C(=O)N([C@@H](C)CO)C[C@H]2C)cc1 | active |
| COc1ccc(NC(=O)Nc2ccc3c(c2)C(=O)N([C@@H](C)CO)C[C@@H](C)[C@H](CN(C)CC2CCCCC2)OCCCC[C@@H](C)O3)cc1 | inactive |
| C[C@H](CO)N1C[C@H](C)[C@H](CN(C)Cc2ccc(C(=O)Nc3ccccc3N)cc2)Oc2c(NC(=O)c3nc4ccccc4s3)cccc2C1=O | inactive |
| COc1c(N2CCNC(C)C2)c(F)cc2c(=O)c(C(=O)O)cn(C3CC3)c12 (stereo not drawn) | active |
| NC(=O)[C@@]1(CCS(=O)(=O)c2ccccc2)N=C(c2ccc(OCCCO)cc2)O[C@H]1c1ccccc1 | inactive |
| COc1ccc(NC(=O)N(C)C[C@H]2OCCCC[C@@H](C)Oc3ccc(NC(=O)Nc4c(C)noc4C)cc3C(=O)N([C@H](C)CO)C[C@@H]2C)cc1 | inactive |
| COc1ccc(CN(C)C[C@@H]2OCCCC[C@H](C)Oc3ccc(NC(=O)Nc4ccc(C(F)(F)F)cc4)cc3C(=O)N([C@@H](C)CO)C[C@@H]2C)cc1 | active |
| O=C(C[C@@H]1CC[C@@H]2[C@H](COC[C@H](O)CN2C(=O)Nc2cccc(Cl)c2)O1)NCCCN1CCOCC1 | inactive |
| CCCCC(=O)C1CCCC=C1C(=O)O (stereo not drawn) | inactive |
| Cc1ccc(S(=O)(=O)N(C)C[C@@H]2OCCCC[C@@H](C)Oc3ccc(NC(=O)Nc4ccccc4)cc3C(=O)N([C@@H](C)CO)C[C@H]2C)cc1 | active |
| CC(C)C[C@@H]1NC(=O)[C@H]2C[C@@H](C(=O)NCCCC[N+](C)(C)C)[C@@H](c3cccc(OCCO)c3)N2C1=O | inactive |
| C[C@H]1CCCCO[C@@H](CN(C)S(=O)(=O)c2ccc(F)cc2)[C@@H](C)CN([C@@H](C)CO)C(=O)c2cc(NC(=O)CCC(F)(F)F)ccc2O1 | inactive |
| Nc1ncn([C@@H]2O[C@H](CO)[C@@H](O)[C@H]2O)c(=O)n1 | active |
| CCC(=O)NCCC1CCc2ccc3c(c21)CCO3 (stereo not drawn) | active |
| C[C@H](O)C#Cc1ccc2c(c1)O[C@@H](CN(C)C(=O)C1CCCCC1)[C@@H](C)CN([C@H](C)CO)S2(=O)=O | inactive |
| O=C(Cc1cccs1)N1c2ccccc2Sc2ccccc21 | active |
| CO/N=C1\C[C@]2(C[C@@H]3C[C@@H](C/C=C(\C)C[C@@H](C)/C=C/C=C4\CO[C@@H]5[C@H](O)C(C)=C[C@@H](C(=O)O3)[C@]45O)O2)O[C@H](/C(C)=C/C(C)C)[C@H]1C | active |

| Compound | cytotoxicity call |
| --- | --- |
| CCC(=O)c1ccc(Cl)s1 | inactive |
| C[C@@H]1CN([C@H](C)CO)C(=O)c2cc(C#CC3(O)CCCC3)cnc2O[C@H]1CN(C)C(=O)Cc1ccccc1 | inactive |
| C[C@H]1CN([C@@H](C)CO)C(=O)Cc2cc(NC(=O)CCCCCC(=O)Nc3ccccc3N)ccc2O[C@H]1CN(C)Cc1ccc(Oc2ccccc2)cc1 | inactive |
| C[C@H](CO)N1C[C@H](C)[C@@H](CN(C)C(=O)Nc2cccc3ccccc23)OCCCC[C@H](C)Oc2ccc(NC(=O)Nc3cccc4ccccc34)cc2C1=O | inactive |
| COc1ccc(S(=O)(=O)N(C)C[C@@H]2OCCCC[C@H](C)Oc3ccc(NC(=O)c4ccccc4)cc3C(=O)N([C@@H](C)CO)C[C@H]2C)cc1 | active |
| C[C@@H]1CN([C@H](C)CO)C(=O)c2cccc(NC(=O)Nc3ccc(C(F)(F)F)cc3)c2O[C@H]1CN(C)Cc1ccc(C(=O)Nc2ccccc2N)cc1 | inactive |
| COc1cccc(-c2ccc3c(c2)O[C@@H](CN(C)Cc2cncnc2)[C@@H](C)CN([C@@H](C)CO)S3(=O)=O)c1 | inactive |
| CCS(=O)(=O)NCC[C@H]1CC[C@H](NS(=O)(=O)c2cccc(F)c2)[C@@H](CO)O1 | inactive |
| C[C@H](CO)N1C[C@H](C)[C@H](CN(C)C(=O)Nc2cccc(C(F)(F)F)c2)OCc2ccccc2-c2c(n(C)c3ccccc23)C1=O | inactive |
| O=C(/C=C/c1ccc(O)c(O)c1)O[C@@H]1[C@H](O)C[C@@](O)(C(=O)O)C[C@H]1OC(=O)/C=C/c1ccc(O)c(O)c1 | inactive |
| CC(C)NC(=O)N(C)C[C@@H]1Oc2c(NS(=O)(=O)c3ccc(Cl)cc3)cccc2C(=O)N([C@H](C)CO)C[C@H]1C | inactive |
| ON/C=N\c1nonc1-c1cccnc1 | inactive |
| C=C(C)[C@@H]1CC[C@]2(COC(C)=O)CC[C@]3(C)[C@H](CC[C@@H]4[C@@]5(C)CC[C@H](OC(C)=O)C(C)(C)[C@@H]5CC[C@]43C)[C@@H]12 | inactive |
| CN(C)CC(=O)N[C@@H]1CC[C@@H](CCNS(=O)(=O)c2ccccc2)O[C@H]1CO | inactive |
| Cc1noc(C)c1NC(=O)N(C)C[C@@H]1OCCCC[C@H](C)Oc2ccc(NC(=O)Nc3cccc4ccccc34)cc2C(=O)N([C@@H](C)CO)C[C@H]1C | inactive |
| C[C@@H]1CCCCO[C@@H](CN(C)S(=O)(=O)c2ccc(Cl)cc2)[C@H](C)CN([C@H](C)CO)C(=O)c2cc(NC(=O)Nc3ccc(C(F)(F)F)cc3)ccc2O1 | inactive |
| C[C@@H]1CCCCO[C@H](CN(C)Cc2ccccc2)[C@@H](C)CN([C@@H](C)CO)C(=O)c2cc(NC(=O)c3ccncc3)ccc2O1 | inactive |
| Nc1ccn([C@@H]2CS[C@H](CO)O2)c(=O)n1 | inactive |
| C[C@@H]1CN([C@@H](C)CO)C(=O)Cc2cc(NS(=O)(=O)c3cn(C)cn3)ccc2O[C@H]1CN(C)Cc1ccc2c(c1)OCO2 | inactive |
| COc1ccc(-c2cn3cc(C(=O)NCC(N)=O)nc3c(=O)n2CC2CC2)c(F)c1 | inactive |
| Cc1ccc(S(=O)(=O)N(C)C[C@H]2Oc3ccc(NS(=O)(=O)c4ccc(F)cc4)cc3CC(=O)N([C@@H](C)CO)C[C@H]2C)cc1 | inactive |

| Compound | cytotoxicity call |
| --- | --- |
| C[C@@H]1CN([C@@H](C)CO)C(=O)c2cccc(NC(=O)C3CCCCC3)c2O[C@H]1CN(C)Cc1ccc(Cl)c(Cl)c1 | inactive |
| C[C@H](CO)N1C[C@H](C)[C@H](CN(C)S(=O)(=O)c2ccccc2)Oc2ncc(C#Cc3cccc(F)c3)cc2C1=O | inactive |
| C[C@@H]1CCCCO[C@@H](CN(C)S(=O)(=O)c2ccc(Cl)cc2)[C@@H](C)CN([C@H](C)CO)C(=O)c2cc(NC(=O)Nc3ccc(F)cc3)ccc2O1 | inactive |
| C[C@H](CO)N1C[C@H](C)[C@H](CN(C)CC2CC2)Oc2cc(C#Cc3cccc(F)c3)ccc2S1(=O)=O | inactive |
| COc1ccc(NC(=O)Nc2ccc3c(c2)C(=O)N([C@H](C)CO)C[C@H](C)[C@H](CN(C)Cc2ccc(Oc4ccccc4)cc2)O3)cc1 | inactive |
| Cc1ccc(S(=O)(=O)Nc2ccc3c(c2)CC(=O)N([C@@H](C)CO)C[C@H](C)[C@@H](CN(C)Cc2ccc(-c4ccccc4)cc2)O3)cc1 | inactive |
| O=C(Cc1ccccn1)NCC[C@@H]1CC[C@@H](NC(=O)CN2CCOCC2)[C@@H](CO)O1 | inactive |
| C[C@@H]1CN([C@H](C)CO)S(=O)(=O)c2ccc(C#Cc3ccncc3)cc2O[C@H]1CN(C)C(=O)C1CCOCC1 | active |
| CC(=O)N[C@H]1[C@H](O[C@@H]2[C@@H](O)[C@H](C)O[C@@H](Oc3ccc4c(=O)c(-c5ccc(O)cc5)coc4c3)[C@@H]2O)O[C@H](CO)[C@@H](O[C@@H]2O[C@@H](C)[C@H](O)[C@@H](O)[C@H]2O)[C@@H]1O | inactive |
| COc1ccc2c3c(n(c2c1)C)[C@H](CO)N(C[C@]13CN(C1)C(=O)c1ccncc1)C(=O)C1CCCCC1 | inactive |
| C[C@@H]1CN([C@H](C)CO)C(=O)c2cc(NC(=O)Nc3cccc4ccccc34)ccc2O[C@H]1CN(C)Cc1ccc(C(=O)Nc2ccccc2N)cc1 | inactive |
| Cc1ccccc1S(=O)(=O)N1C[C@H](O)COC[C@@H]2O[C@@H](CC(=O)N3CCOCC3)CC[C@H]21 | inactive |
| C[C@H](CO)N1C[C@H](C)[C@H](CN(C)Cc2cccc(C(F)(F)F)c2)Oc2ncc(-c3cc4ccccc4o3)cc2C1=O | inactive |
| C[C@H](CO)N1C[C@H](C)[C@H](CN(C)C(=O)Nc2ccc(C(F)(F)F)cc2)OCCCC[C@H](C)Oc2ccc(NS(=O)(=O)c3cccs3)cc2C1=O | active |
| Cc1noc(C)c1NC(=O)Nc1ccc2c(c1)C(=O)N([C@H](C)CO)C[C@H](C)[C@@H](CN(C)S(=O)(=O)c1cn(C)cn1)O2 | inactive |
| COc1ccc(S(=O)(=O)N2C[C@@H](O)COC[C@@H]3O[C@@H](CC(=O)NCc4ccc(Cl)c(Cl)c4)CC[C@H]32)cc1 | active |
| C[C@@H]1CCCCO[C@@H](CN(C)S(=O)(=O)c2cn(C)cn2)[C@@H](C)CN([C@H](C)CO)C(=O)c2cc(NS(=O)(=O)c3ccccc3)ccc2O1 | inactive |
| C[C@H](CO)N1C[C@H](C)[C@H](CN(C)Cc2ccc(C(=O)Nc3ccccc3N)cc2)Oc2c(NC(=O)C3CCCCC3)cccc2C1=O | inactive |
| CCCCCCCCCCCCC[N+](C)(C)Cc1ccccc1 | active |
| COc1ccc(cc1)CN1C[C@]2(CN(C2)C(=O)Cc2ccncc2)c2c([nH]c3cc(ccc23)OC)[C@H]1CO | inactive |
| NC[C@@H](O)c1ccsc1 | inactive |
